# In all, about 290,000 compounds went through this assay and about 3,000 (1%) were called active. How the calls were made is not given here. For the sample, actives were picked, then their nearest neighbours and some compounds at random.
# Biological target: Polyadenylate-binding protein 1 (Homo sapiens) (UniProt P11940)
# Assay: PABP poly(A) RNA binding inhibitors, primary screen, biochemical, fluorescence polarization, uHTS (AID 2014);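 further: calls also rest on retests at 20 µM and on dose response follow-up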
# Settings: stronger effect = higher value
# Chain of Polyadenylate-binding protein 1 (Homo sapiens) (P11940 whole entry, looked up): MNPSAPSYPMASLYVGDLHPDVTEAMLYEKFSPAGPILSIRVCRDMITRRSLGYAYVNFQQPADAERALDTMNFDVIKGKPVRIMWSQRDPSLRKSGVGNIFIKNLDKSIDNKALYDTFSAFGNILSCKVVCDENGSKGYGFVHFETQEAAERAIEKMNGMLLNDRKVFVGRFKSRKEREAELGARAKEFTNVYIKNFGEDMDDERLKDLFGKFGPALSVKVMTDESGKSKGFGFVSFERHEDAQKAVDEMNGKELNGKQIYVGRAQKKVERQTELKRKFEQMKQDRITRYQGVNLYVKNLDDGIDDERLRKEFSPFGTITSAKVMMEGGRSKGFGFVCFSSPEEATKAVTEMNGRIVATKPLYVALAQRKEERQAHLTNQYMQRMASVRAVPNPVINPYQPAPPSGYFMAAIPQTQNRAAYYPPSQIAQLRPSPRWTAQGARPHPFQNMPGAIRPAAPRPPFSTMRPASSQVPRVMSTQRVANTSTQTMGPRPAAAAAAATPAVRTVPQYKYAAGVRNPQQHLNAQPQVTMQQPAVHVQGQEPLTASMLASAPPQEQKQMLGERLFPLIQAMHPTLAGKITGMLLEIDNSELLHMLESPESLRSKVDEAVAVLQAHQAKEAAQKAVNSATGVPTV
SMILES,inhibition (at 35 µM),"inhibition (confirmation repeats, at 20 µM) [%]"
Cc1cc(C)c(C(N)=O)c(Cl)n1,74.6% (active),79.1
COc1ccc(S(=O)(=O)Nc2ccc(F)cc2)c(C)c1C,-4.6% (inactive),
CCOCCc1nn2c(=O)cc(CSCC(=O)Nc3cccc(C)c3C)nc2s1,8.3% (inactive),
CC(C)=CCN1CCN(CCCc2ccccc2)CC1CCO (centres undefined),-4.3% (inactive),
CC(C)(C)C(=O)OCc1nc(-c2ccc(O)c(O)c2)cs1,10% (inactive),
CC1(OC(=O)CCc2ccccc2)C(=O)C=C2C=C(c3ccc(C#N)cc3)N(CCc3ccccn3)C=C2C1=O (centres undefined),26.9% (inactive),
COc1ccc(-c2csc(NC3OC(=O)c4ccccc43)n2)cc1 (centres undefined),-0.5% (inactive),
O=C(CC12CC3CC(CC(C3)C1)C2)NCc1ccco1,-13.1% (inactive),
COc1ccccc1C1CCN(c2ccc([N+](=O)[O-])cn2)CC1,3.2% (inactive),
Oc1ccc(N=Cc2sc3ccccc3c2Cl)cc1,-14% (active),68.6
O=c1[nH]c(SCc2ccccc2)nnc1-c1ccccc1,62.5% (inactive),-3.1
COc1cc(C(F)(F)F)c(C(=O)N(C)c2ccc(Cl)cc2)cn1,-5.6% (inactive),
Cc1cc(C(=O)CSc2nc(N)cc(=O)[nH]2)c(C)n1Cc1ccco1,10.5% (inactive),
CSc1ncc(C(=O)NCCCc2ccccc2)c(C)n1,-4.6% (inactive),
COc1ccc(CNC(=O)c2cc3c(=O)n4ccccc4nc3n(CC3CCCO3)c2=N)cc1 (centres undefined),-5.2% (inactive),
CN(C(=O)c1cccc(OC2CCN(S(=O)(=O)N(C)C)CC2)c1)C1CCOC1 (centres undefined),17.8% (inactive),
O=C(CSCc1ccccc1)N1CCc2ccccc21,2.2% (inactive),
CC(=O)OCc1cc2cc(C)ccc2[nH]c1=O,9.2% (inactive),
CCc1nnc(NC(=O)Cc2cccs2)s1,10.4% (inactive),
Cc1ccc(-n2c(C)cc(/C=N/Nc3ccc([N+](=O)[O-])cn3)c2C)c(C)c1,10.5% (inactive),
O=[N+]([O-])c1cc(Cl)cc(/C=N/NC(=S)Nc2cc(S(=O)(=O)N3CCOCC3)ccc2Cl)c1O,70.2% (active),
O=C(NCCc1ccc(Cl)cc1)C1CCCN1C(=O)NCc1ccccc1 (centres undefined),-1.3% (inactive),
CCOCc1nnc(NC(=O)CCS(=O)(=O)Cc2ccccc2)s1,-0.4% (inactive),
Cc1ccc(C)c(C(C)NC(=O)C2CCCO2)c1 (centres undefined),102% (active),

SMILES,inhibition (at 35 µM),"inhibition (confirmation repeats, at 20 µM) [%]"
C=CCN1C=C2C(=O)C(C)(OC(=O)CCc3ccccc3)C(=O)C=C2C=C1c1ccc(C#N)cc1 (centres undefined),38.3% (active),80.1
Cc1cccc(Nc2nc(-c3ccccc3)cs2)n1,3.3% (inactive),
CC(NC(=O)COc1cccnc1[N+](=O)[O-])c1ccc(Cl)cc1Cl (centres undefined),0.4% (inactive),
O=C(N/N=C/c1cc(Cl)cc([N+](=O)[O-])c1O)C(O)(c1ccccc1)c1ccccc1,30.5% (inactive),
CC(=O)c1ccc(S(=O)(=O)Nc2ccc(C(=O)NCC(c3ccccc3)N(C)C)cc2)cc1 (centres undefined),12.7% (inactive),
O=[N+]([O-])c1ccccc1/C=C/CN1CCC(O)CC1,4.7% (inactive),
O=C(NC(=S)Nc1ncccn1)c1ccccc1Br,2.7% (inactive),
CCOc1cnc(C(=O)NNC(=O)c2ccccc2Br)o1,12.8% (active),95.2
Nc1nc(SCC(=O)Nc2cc(C(F)(F)F)ccc2Cl)[nH]c(=O)c1NC(=O)c1ccco1,2.8% (inactive),
Cc1cccc(NC(=O)CCn2c(=O)oc3ccccc32)c1,1% (inactive),
NC(=O)COc1ccccc1C(=O)NC12CC3CC(CC(C3)C1)C2,-0.3% (inactive),
COc1ccc(-n2ncc3c2CC(C)(C)CC3NC(=O)CCc2c(C)noc2C)cc1 (centres undefined),9.7% (inactive),
CCOC(=O)N1CC=C2C(C#N)=C(N)C(C#N)(C#N)[C@H](c3cccs3)[C@H]2C1,82.2% (active),
CN1C(=O)/C(=C\c2ccc(-c3ccccc3)o2)SC1=S,19.8% (inactive),
Cc1ccc(N(Cc2cc(=O)[nH]c3ccccc23)C(=O)CCl)cc1,3% (inactive),
Cc1ccc(/C=C/C(=O)Nc2ccc([N+](=O)[O-])c(NC(=O)/C=C/c3ccc(C)o3)c2)o1,0% (active),119
CC(C)(C)OC(=O)NNc1c2ccccc2nc2ccccc12,-1.9% (inactive),
O=C(NNS(=O)(=O)c1ccc(Cl)cc1)C1CCN(Cc2ccccc2)CC1,-4% (inactive),
CCN(CC(=O)NCc1ccco1)S(=O)(=O)c1ccc(F)cc1,-5.2% (inactive),
Cc1ccc(-c2nn(-c3ccccc3)cc2/C=C2\SC(=S)N(CCCCCC(=O)O)C2=O)o1,35.4% (active),54.4
Cc1ccc(/C=C/C(=O)Nc2cc(S(=O)(=O)N3CCCCCC3)ccc2OCC(F)(F)F)o1,-0.3% (inactive),
COc1cccc(S(=O)(=O)NCc2ccc(C(=O)NCc3ccccn3)cc2)c1,1.8% (inactive),
O=C(NCc1ccccn1)c1cc(Br)ccc1Cl,0.7% (inactive),
